# Test results as given in PubChem BioAssay (EPA / NIEHS).
# Records with an inconclusive call do not appear. Activity calls are given as the source filed them. Rule for the calls: active = hit-call score of the fitted dose curve at least 0.9, where 1 is the maximum; inconclusive = response in the unintended direction; inactive = score below 0.9.
# Assays:
# [1] = target: Estrogen receptor (Homo sapiens) + Estrogen receptor beta (Homo sapiens) (UniProt P03372+Q92731); assay: OT_ER_ERaERb_1440: Odyssey Thera (OT) 24-hour HEK293T Protein-Complementation Assay for Estrogen Receptor-alpha/-beta Homodimer (AID 2283356);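 note: heteromer of ER alpha and ER beta binding domains; hits raise reporter fluorescence and both agonists and antagonists give an increase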
# Sequence of Estrogen receptor (Homo sapiens) + Estrogen receptor beta (Homo sapiens) (P03372 whole entry, looked up, the tested form may be a part): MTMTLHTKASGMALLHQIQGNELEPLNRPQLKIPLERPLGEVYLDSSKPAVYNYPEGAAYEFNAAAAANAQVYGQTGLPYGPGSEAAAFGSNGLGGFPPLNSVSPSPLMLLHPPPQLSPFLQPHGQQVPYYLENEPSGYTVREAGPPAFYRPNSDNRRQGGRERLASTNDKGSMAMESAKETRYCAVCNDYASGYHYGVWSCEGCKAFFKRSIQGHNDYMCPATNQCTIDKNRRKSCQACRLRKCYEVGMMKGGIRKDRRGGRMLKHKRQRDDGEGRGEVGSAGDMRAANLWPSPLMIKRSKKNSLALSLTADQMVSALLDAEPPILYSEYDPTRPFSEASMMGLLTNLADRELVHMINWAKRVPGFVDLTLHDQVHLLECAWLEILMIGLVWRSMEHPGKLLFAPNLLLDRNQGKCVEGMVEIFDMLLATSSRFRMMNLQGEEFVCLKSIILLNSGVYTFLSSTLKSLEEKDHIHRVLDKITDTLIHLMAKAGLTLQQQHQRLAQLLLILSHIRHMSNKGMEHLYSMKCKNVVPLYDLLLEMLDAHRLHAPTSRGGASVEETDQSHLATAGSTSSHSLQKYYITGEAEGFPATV
# Sequence of Estrogen receptor (Homo sapiens) + Estrogen receptor beta (Homo sapiens) (Q92731 whole entry, looked up, the tested form may be a part): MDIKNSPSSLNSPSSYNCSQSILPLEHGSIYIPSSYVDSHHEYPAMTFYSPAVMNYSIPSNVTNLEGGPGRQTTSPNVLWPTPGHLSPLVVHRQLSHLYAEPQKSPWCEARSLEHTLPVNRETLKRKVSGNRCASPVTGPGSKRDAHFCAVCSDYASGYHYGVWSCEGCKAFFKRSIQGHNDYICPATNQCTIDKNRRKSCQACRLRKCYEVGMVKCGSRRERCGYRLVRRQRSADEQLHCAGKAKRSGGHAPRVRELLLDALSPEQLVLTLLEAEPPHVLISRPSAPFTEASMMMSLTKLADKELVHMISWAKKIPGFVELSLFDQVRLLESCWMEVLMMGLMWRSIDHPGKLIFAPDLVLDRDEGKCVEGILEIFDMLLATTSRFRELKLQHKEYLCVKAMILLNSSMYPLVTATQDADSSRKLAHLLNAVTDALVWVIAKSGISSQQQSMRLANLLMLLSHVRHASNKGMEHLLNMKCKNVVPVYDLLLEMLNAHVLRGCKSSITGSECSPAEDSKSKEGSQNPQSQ
# In short: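 Fragment complementation between ER alpha (310-547) and ER beta (263-489) ligand-binding domains in HEK293T cells; signal read 24 h post-dosing by laser scanning cytometer. Gain of fluorescence relative to DMSO fitted.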
# [2] = target: Estrogen receptor beta (Homo sapiens) (UniProt Q92731); assay: OT_ER_ERbERb_0480: Odyssey Thera (OT) 8-hour HEK293T Protein-Complementation Assay for Estrogen Receptor-beta/-beta Homodimer (AID 2283357);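 note: active means signal gain over DMSO baseline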
# Sequence of Estrogen receptor beta (Homo sapiens) (Q92731 whole entry, looked up, the tested form may be a part): as above
# In short: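 Fluorescence gain from complemented reporter fragments on ER-beta LBD homodimer in HEK293T was quantified against DMSO controls after 8 h treatment, fixation in 4% formaldehyde and Draq5 staining.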
# [3] = target: Retinoic acid receptor alpha (Homo sapiens) (UniProt P10276); assay: NVS_NR_hRAR_Antagonist: NovaScreen (NVS) Nuclear Receptor Binding Assay for human Retinoic Acid Alpha Receptor Antagonism (RAR) (AID 2283358)
# Sequence of Retinoic acid receptor alpha (Homo sapiens) (P10276 whole entry, looked up): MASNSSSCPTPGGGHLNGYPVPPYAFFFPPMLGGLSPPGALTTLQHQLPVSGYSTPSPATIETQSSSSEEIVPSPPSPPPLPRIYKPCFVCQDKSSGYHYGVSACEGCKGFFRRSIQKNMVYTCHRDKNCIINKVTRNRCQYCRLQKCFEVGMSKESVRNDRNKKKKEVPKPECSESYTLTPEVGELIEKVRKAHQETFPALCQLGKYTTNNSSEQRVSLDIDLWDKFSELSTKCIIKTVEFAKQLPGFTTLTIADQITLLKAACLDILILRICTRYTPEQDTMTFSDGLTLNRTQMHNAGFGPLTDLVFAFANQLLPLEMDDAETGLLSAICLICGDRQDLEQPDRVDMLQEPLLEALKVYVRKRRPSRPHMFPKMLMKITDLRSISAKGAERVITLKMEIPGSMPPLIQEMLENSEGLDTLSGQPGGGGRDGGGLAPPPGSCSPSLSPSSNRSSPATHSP
# In short: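 Chemicals were first tested in duplicate at 25 uM, then actives in concentration series, in a cell-free TR-FRET antagonist binding format. Measurements were taken 2 hours after dosing and loss of signal was evaluated against DMSO controls.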
# [4] = target: human Peroxisome Proliferator-activated Receptor alpha (PPARa), PPARA (gene 5465) (UniProt Q07869); assay: NVS_NR_hPPARa: NovaScreen (NVS) Nuclear Receptor Binding Assay for human Peroxisome Proliferator-activated Receptor alpha (PPARa) (AID 2283359);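 note: activity means loss of TR-FRET signal versus DMSO baseline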
# Sequence of human Peroxisome Proliferator-activated Receptor alpha (PPARa), PPARA (gene 5465) (Q07869 whole entry, looked up): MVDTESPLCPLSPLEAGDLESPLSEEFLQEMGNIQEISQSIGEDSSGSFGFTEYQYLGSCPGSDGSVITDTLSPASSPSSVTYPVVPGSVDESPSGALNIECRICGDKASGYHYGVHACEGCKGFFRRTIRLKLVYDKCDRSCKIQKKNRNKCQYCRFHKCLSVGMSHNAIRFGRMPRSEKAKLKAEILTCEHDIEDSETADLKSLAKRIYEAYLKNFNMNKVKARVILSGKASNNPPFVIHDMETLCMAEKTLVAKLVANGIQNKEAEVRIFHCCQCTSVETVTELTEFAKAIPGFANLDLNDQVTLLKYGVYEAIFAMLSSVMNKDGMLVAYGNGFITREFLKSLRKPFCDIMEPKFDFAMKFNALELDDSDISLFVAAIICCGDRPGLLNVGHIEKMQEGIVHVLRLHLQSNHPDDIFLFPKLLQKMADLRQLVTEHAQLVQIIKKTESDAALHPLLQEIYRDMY
# In short: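 One-hour incubation, cell-free extracted protein, TR-FRET binding readout; signal loss vs DMSO scored. Screen: 25 uM duplicates, confirmatory dose series for actives.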
# [5] = target: Glucocorticoid receptor (Homo sapiens) (UniProt P04150); assay: NVS_NR_hGR: NovaScreen (NVS) Nuclear Receptor Binding Assay for human Glucocorticoid Receptor (GR) (AID 2283363);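 for AC50: activity is loss of specific radioligand binding signal relative to DMSO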
# Sequence of Glucocorticoid receptor (Homo sapiens) (P04150 whole entry, looked up): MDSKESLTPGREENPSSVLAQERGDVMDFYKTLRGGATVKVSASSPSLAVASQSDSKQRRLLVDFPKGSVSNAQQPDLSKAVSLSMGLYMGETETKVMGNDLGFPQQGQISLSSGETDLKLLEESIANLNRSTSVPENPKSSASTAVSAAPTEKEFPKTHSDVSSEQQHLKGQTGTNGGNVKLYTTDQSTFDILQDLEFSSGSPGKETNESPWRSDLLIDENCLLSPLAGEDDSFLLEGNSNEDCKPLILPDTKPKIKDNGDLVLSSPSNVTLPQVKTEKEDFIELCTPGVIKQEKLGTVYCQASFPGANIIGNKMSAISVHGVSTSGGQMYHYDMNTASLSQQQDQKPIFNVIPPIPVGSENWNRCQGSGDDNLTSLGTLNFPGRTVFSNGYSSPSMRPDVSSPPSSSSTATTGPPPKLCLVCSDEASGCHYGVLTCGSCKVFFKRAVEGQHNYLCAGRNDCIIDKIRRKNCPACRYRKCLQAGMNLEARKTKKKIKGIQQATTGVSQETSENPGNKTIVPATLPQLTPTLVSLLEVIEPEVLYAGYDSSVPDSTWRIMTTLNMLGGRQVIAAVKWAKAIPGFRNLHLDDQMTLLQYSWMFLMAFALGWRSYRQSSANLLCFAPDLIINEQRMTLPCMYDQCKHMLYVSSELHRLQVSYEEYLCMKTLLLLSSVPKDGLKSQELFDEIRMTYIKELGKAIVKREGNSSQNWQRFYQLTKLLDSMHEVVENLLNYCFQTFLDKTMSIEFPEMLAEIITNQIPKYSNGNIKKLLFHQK
# In short: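 Single-readout cell-free binding: radioligand plus extracted receptor, 16-hour dosing, filter radiodetection; 25 uM duplicate primary, concentration series secondary.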
# PGR (gene 5241) = PGR (gene 5241) (UniProt P06401); assay: NVS_NR_hPR: NovaScreen (NVS) Nuclear Receptor Binding Assay for human Progestron Receptor (PR) (AID 2283360);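 note: active means loss of bound radioligand signal versus DMSO baseline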
# Sequence of PGR (gene 5241) (P06401 whole entry, looked up): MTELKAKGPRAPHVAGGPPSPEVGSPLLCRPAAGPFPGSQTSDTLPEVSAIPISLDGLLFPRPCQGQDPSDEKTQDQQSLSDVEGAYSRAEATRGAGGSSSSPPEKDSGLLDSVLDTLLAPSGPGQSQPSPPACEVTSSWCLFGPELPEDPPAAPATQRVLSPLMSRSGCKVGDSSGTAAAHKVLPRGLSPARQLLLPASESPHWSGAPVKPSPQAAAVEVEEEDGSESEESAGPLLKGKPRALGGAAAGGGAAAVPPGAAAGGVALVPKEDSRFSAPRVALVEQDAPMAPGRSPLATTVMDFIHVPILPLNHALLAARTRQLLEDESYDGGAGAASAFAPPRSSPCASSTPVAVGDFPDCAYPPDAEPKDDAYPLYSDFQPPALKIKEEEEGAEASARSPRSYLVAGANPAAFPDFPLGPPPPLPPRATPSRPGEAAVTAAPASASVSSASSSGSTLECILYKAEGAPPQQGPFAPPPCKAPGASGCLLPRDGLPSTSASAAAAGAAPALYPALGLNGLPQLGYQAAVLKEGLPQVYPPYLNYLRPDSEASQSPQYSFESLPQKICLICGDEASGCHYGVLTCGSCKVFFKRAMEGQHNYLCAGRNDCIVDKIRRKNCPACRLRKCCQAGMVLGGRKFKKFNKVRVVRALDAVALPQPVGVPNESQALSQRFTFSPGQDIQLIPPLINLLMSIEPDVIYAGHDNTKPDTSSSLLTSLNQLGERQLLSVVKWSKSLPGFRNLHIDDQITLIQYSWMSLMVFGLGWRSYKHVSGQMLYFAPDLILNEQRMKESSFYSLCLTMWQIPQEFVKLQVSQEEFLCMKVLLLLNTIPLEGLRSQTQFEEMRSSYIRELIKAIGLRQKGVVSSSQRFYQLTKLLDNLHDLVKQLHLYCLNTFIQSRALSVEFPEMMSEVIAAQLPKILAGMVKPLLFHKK
# In short: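 Cell-free radioligand binding using receptor protein extracted from T47D cells, read by scintillation counting 18 hours after dosing. Loss of signal relative to DMSO baseline indicates displacement; primary screen single concentration 25 uM in duplicate, actives followed in concentration series.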
# [6] = target: Androgen Receptor/SRC-1 Co-activator, AR (gene 367) (UniProt P10275); assay: OT_AR_ARSRC1_0960: Odyssey Thera (OT) 16-hour HEK293T Protein-Complementation Assay for Androgen Receptor/SRC-1 Co-activator (AID 2283353);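 note: actives raise the signal above DMSO so potency reflects increased AR and SRC-1 complex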
# Sequence of Androgen Receptor/SRC-1 Co-activator, AR (gene 367) (P10275 whole entry, looked up, the tested form may be a part): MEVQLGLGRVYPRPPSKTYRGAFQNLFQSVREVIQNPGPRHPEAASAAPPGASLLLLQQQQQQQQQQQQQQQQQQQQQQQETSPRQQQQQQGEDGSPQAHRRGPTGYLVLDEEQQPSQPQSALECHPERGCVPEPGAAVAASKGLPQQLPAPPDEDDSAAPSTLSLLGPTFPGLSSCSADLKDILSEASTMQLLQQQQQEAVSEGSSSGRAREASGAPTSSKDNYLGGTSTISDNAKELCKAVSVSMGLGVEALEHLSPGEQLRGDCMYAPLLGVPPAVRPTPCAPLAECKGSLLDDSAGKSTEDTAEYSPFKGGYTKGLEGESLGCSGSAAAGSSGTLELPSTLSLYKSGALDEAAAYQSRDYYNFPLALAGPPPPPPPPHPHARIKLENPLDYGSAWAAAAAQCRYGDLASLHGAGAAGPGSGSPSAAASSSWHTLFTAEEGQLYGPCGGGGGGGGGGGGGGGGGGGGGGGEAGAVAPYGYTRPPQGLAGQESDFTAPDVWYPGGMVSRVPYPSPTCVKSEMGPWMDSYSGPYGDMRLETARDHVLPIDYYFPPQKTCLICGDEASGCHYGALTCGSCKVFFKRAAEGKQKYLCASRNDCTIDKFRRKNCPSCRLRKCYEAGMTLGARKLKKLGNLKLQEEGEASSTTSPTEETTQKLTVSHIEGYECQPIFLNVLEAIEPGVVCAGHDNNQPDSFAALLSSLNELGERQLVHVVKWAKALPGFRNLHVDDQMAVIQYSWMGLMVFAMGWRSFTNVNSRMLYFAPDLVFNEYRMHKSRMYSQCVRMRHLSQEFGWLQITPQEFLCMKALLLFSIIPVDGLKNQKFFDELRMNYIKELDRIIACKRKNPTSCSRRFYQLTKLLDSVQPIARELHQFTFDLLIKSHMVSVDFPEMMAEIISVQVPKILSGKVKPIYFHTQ
# Method: OT_AR_ARSRC1_0960 is a cell-based, single-readout assay that uses HEK293T, a human kidney cell line, with measurements taken at 16 hours after chemical dosing in a 384-well plate.OT_AR_ARSRC1_0960 is one of one assay component(s) measured or calculated from the OT_AR_ARSRC1_0960 assay. It is designed to make measurements of protein fragment complementation, a form of binding reporter, as detected with fluorescence intensity signals by Protein-fragment Complementation technology.Data from the assay component OT_AR_ARSRC1_0960 was analyzed into 1 assay endpoint. This assay endpoint, OT_AR_ARSRC1_0960, was analyzed in the positive analysis fitting direction relative to DMSO as the negative control and baseline of activity. Using a type of binding reporter, measures of receptor for gain-of-signal activity can be used to understand the binding at the pathway-level as they relate to the gene AR. Furthermore, this assay endpoint can be referred to as a primary readout, because the performed assay has only produced 1 assay endpoint. To generalize the intended target to other relatable targets, this assay endpoint is annotated to the nuclear receptor intended target family, where the subfamily is steroidal.
# Protein-fragment complementation assay, or PCA, is a method for the identification and quantification of protein-protein interactions. In the PCA, the proteins of interest ("bait" and "prey") are each covalently linked to fragments of a third protein (e.g. DHFR, which acts as a "reporter"). Interaction between the bait and the prey proteins brings the fragments of the reporter protein in close proximity to allow them to form a functional reporter protein whose activity can be measured. The OT AR / SRC-1 assay assessed androgen receptor chemical interactions using a rapidly maturing, intensely fluorescent mutant of YFP known as Venus, rationally dissected into two separate fragments. […] Fusion constructs were transfected into HEK293T cells with a (Gly4Ser)2 linker between the AR/SRC-1 and YFP fragment genes to facilitate complementation when interacting proteins bring fragments into close proximity. The construct is stably expressed in HEK293T cells. […] Images were acquired on an Evotec Opera at 2 wavelengths (488 and 635nm), and the ratio of fluorescence in the nucleus relative to fluorescence in the cytoplasm (N/C Ratio) in the 488nm channel was calculated for a minimum of 400 cells per image. Both agonists and antagonists of the AR receptor induce nuclear translocation to varying degrees. […] The OT AR/SRC-1 assay was also run for 16 hours (see description for OT_AR_ARSRC1_0960).
# [7] = target: Androgen Receptor/SRC-1 Co-activator, AR (gene 367) (UniProt P10275); assay: OT_AR_ARSRC1_0480: Odyssey Thera (OT) 8-hour HEK293T Protein-Complementation Assay for Androgen Receptor/SRC-1 Co-activator (AID 2283354);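 note: hits raise the complementation signal above DMSO so AC50 marks enhancers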
# In short: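 After 8 h dosing, stably expressing HEK293T cells with split-Venus AR/SRC-1 fusions were imaged (488, 635nm). The 488nm N/C ratio per image gave the endpoint, analysed in the positive direction against DMSO.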
# [8] = target: human Thyroid Receptor Alpha (TRa), THRA (gene 7067) (UniProt P10827); assay: NVS_NR_hTRa_Antagonist: NovaScreen (NVS) Nuclear Receptor Binding Assay for human Thyroid Receptor Alpha Antagonism (TRa) (AID 2283362)
# In short: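 Actives from a duplicate 25 uM single-point screen were retested in concentration series. The cell-free antagonist-format binding assay was read by AlphaLISA chemiluminescence at 1 h, scored as signal loss relative to DMSO.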
# [9] = target: rat Mineralocorticoid Receptor (MR), Nr3c2 (gene 25672) (UniProt P22199); assay: NVS_NR_rMR: NovaScreen (NVS) Nuclear Receptor Binding Assay for rat Mineralocorticoid Receptor (MR) (AID 2283355)
# In short: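 Single-concentration duplicate screen (25 uM) of radioligand binding in adrenalectomized rat brain supernatant; scintillation detection 24 h after dosing. Positive and negative controls ran on each plate, and confirmed actives went to concentration-response.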
smiles,measurement,setting,value
COC(=O)C1CCC(C(=O)OC)CC1 (configuration not stated),outcome,[1],inactive
same,outcome,[2],inactive
Cc1ccc(S(=O)(=O)NCl)cc1,outcome,[1],inactive
same,outcome,[2],inactive
CC(Cc1ccc(O)c(O)c1)C(C)Cc1ccc(O)c(O)c1 (configuration not stated),AC50,[1],11.9 µM (active)
same,AC50,[2],11.9 µM (active)
same,AC50,[3],11.7 µM (active)
same,AC50,[4],4.6 µM (active)
same,AC50,[5],1.79 µM (active)
Nc1ccc(Oc2cccc(Oc3ccc(N)cc3)c2)cc1,outcome,PGR (gene 5241),inactive
CCCCC(CC)COP(=O)(O)OCC(CC)CCCC (configuration not stated),outcome,[4],inactive
same,AC50,[5],8.04 µM (active)
CN(C)Cc1ccccc1O,outcome,[6],inactive
same,outcome,[7],inactive
same,outcome,[1],inactive
same,outcome,[2],inactive
CCCCCCOC(=O)c1ccccc1O,outcome,[6],inactive
same,outcome,[7],inactive
same,outcome,[1],inactive
same,outcome,[2],inactive
CCCCCCOC(=O)c1ccccc1,outcome,[1],inactive
same,outcome,[2],inactive
CCN(Cc1cccc(S(=O)(=O)O)c1)c1ccc(C(=C2C=CC(=[N+](CC)Cc3cccc(S(=O)(=O)O)c3)C=C2)c2ccc(O)cc2S(=O)(=O)[O-])cc1,outcome,[1],inactive
same,outcome,[2],inactive
same,AC50,[3],7.39 µM (active)
same,AC50,[5],11.5 µM (active)
C(=C(c1ccccc1)c1ccccc1)c1ccccc1,AC50,[1],29.3 µM (active)
same,AC50,[2],1.49 µM (active)
O=C(OCCOCCOCCOC(=O)c1ccccc1)c1ccccc1,outcome,[1],inactive
C1COCCN1,outcome,[1],inactive
same,outcome,[2],inactive
CCCCNc1ccccc1,outcome,PGR (gene 5241),inactive
CCCCOc1ccc(N)cc1,AC50,[1],68.7 µM (active)
same,outcome,[2],inactive
Cc1cc(C)cc(O)c1,outcome,[1],inactive
same,outcome,[2],inactive
same,outcome,[5],inactive
CC(CCl)OP(=O)(OC(C)CCl)OC(C)CCl (configuration not stated),outcome,[1],inactive
same,outcome,[2],inactive
CC/C=C\CCOC(C)=O,outcome,[1],inactive
same,outcome,[2],inactive
CCCCCCC(C)OC(=O)CCCCC(=O)OC(C)CCCCCC (configuration not stated),outcome,[6],inactive
same,outcome,[7],inactive
same,outcome,[1],inactive
same,outcome,[2],inactive
same,outcome,[8],inactive
[Co],outcome,[6],inactive
same,outcome,[7],inactive
same,outcome,[1],inactive
same,outcome,[2],inactive
C#C[C@]1(O)CC[C@H]2[C@@H]3CCc4cc(OC)ccc4[C@H]3CC[C@@]21C,outcome,[9],inactive
same,outcome,PGR (gene 5241),inactive
same,outcome,[5],inactive
CNC(=S)NC,outcome,[6],inactive
same,outcome,[7],inactive
same,outcome,[4],inactive
same,outcome,[5],inactive
